Results filed as inconclusive are left out. A number with no mark means an inactive call. Calls of active or inactive are those of the source. The call rests on the fitted dose curve; in most records, active means well fitted inhibition curve with a large enough effect; inconclusive means small, poorly fitted or top-dose-only effect; inactive means flat fitted curve, though single readings scatter.
test system: CP286; assay: qHTS profiling for inhibitors of Plasmodium falciparum proliferation (AID 504749); further: nearly all actives have a fitted effect of over 60% in size;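 on activity, negative = inhibition: 0% = DMSO vehicle and full inhibition = artemisinin control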; conditions: P. falciparum in erythrocytes, SYBR Green DNA, 72 h; series mostly up to 28.7 µM; activity, negative = inhibition: at the top concentration
Outline: (§1)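 Readout was DNA-dye fluorescence from lysed cultures, ex 485/em 535 nm. Parasitized red cells had grown 72 h with compound; data scaled between 0.29 uM artemisinin and DMSO wells and corrected using vehicle-only plates.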
Potency means the concentration at half of the fitted maximal effect.

SMILES	Potency	activity, negative = inhibition
CC[C@@]1(O)C(=O)OCc2c1cc1n(c2=O)Cc2cc3c([N+](=O)[O-])cccc3nc2-1	4.47 µM (active)	–
CN=C(NC#N)Nc1ccc(C2=NNC(=O)C[C@@H]2C)cc1	–	0.303%
CCCCCCOc1ccc(C(=N)N(CCCC)CCCC)c2ccccc12	2.82 µM (active)	–
CCCCCC(CC)COC(=O)CC(C(=O)OCC(CC)CCCC)S(=O)(=O)O (stereo not drawn)	–	1.45%
Cc1cn([C@H]2C[C@H](O)[C@@H](CO)O2)c(=O)[nH]c1=O	–	-0.0028%
CN(C)CCCN1c2ccccc2C(C)(C)c2ccccc21	–	-28.2%
O=CCCCC=O	–	-1.5%
CC(C)=O	–	-0.325%
CCCCC(=O)O[C@]1(C(=O)CO)[C@H](C)C[C@H]2[C@@H]3CCC4=CC(=O)C=C[C@]4(C)[C@@]3(F)[C@@H](O)C[C@@]21C	–	-11.4%
CN1C(=O)CN2CCc3ccccc3C2c2cc(Cl)ccc21 (stereo not drawn)	–	-3.84%
COC(=O)C1=C(C#N)NC(C)=C(C(=O)OC(C)C)C1c1cccc([N+](=O)[O-])c1 (stereo not drawn)	10 µM (active)	–
CC(C)N=c1cc2n(-c3ccc(Cl)cc3)c3ccccc3nc-2cc1Nc1ccc(Cl)cc1	3.55 µM (active)	–
CCOC(=O)C1=CC2(CC)CCCN3CCc4c(n1c1ccccc41)C32 (stereo not drawn)	11.2 µM (active)	–
CC1=C(/C=C/C(C)=C/C=C/C(C)=C/C=C/C=C(C)/C=C/C=C(C)/C=C/C2=C(C)C(=O)CCC2(C)C)C(C)(C)CCC1=O	–	0.224%
COC(=O)[C@H]1[C@H]2CC3c4[nH]c5ccccc5c4CCN3C[C@@H]2CC[C@@H]1O (stereo partly drawn)	–	-0.831%

test system: CP291; assay: as above; conditions: P. falciparum in erythrocytes, SYBR Green DNA, 72 h; series mostly up to 28.7 µM; activity, negative = inhibition: at the top concentration
Outline: as §1

SMILES	activity, negative = inhibition	Potency
CCN(CC)CCOc1ccc(-c2nc3cc(Cl)ccc3s2)cc1	-19.1%	–
O=C(Nc1cccc(C(F)(F)F)c1)c1cc(Br)cc(Br)c1O	–	12 µM (active)
CC[C@@]1(O)C(=O)OCc2c1cc1n(c2=O)Cc2cc3c([N+](=O)[O-])cccc3nc2-1	–	12 µM (active)
C=C1C(=CC=C2CCC[C@@]3(C)[C@@H]2CC[C@H]3[C@H](C)CCCC(C)C)C[C@@H](O)C[C@@H]1O	-0.178%	–
Cc1cn([C@H]2C[C@H](O)[C@@H](CO)O2)c(=O)[nH]c1=O	6.27%	–
O=CCCCC=O	-5.27%	–
CC(C)=O	4.49%	–
O=C(O)c1cc(=O)c2c3nc4ccccc4oc-3cc(=O)c2[nH]1	-20.9%	–
CCOC(=O)C1=C(C)NC(C)=C(C(=O)OCC)C1c1ccccc1C=CC(=O)OC(C)(C)C	–	12 µM (active)
CCCCC(=O)O[C@]1(C(=O)CO)[C@H](C)C[C@H]2[C@@H]3CCC4=CC(=O)C=C[C@]4(C)[C@@]3(F)[C@@H](O)C[C@@]21C	-6.9%	–
Clc1cc(Cl)c(OCC#CI)cc1Cl	–	8.49 µM (active)
CN1C(=O)CN2CCc3ccccc3C2c2cc(Cl)ccc21 (stereo not drawn)	-10.2%	–
C#C[C@]1(O)CC[C@H]2[C@@H]3CCC4=CCCC[C@@H]4[C@H]3C(=C)C[C@@]21CC	-3.78%	–
COC(=O)C1=C(C#N)NC(C)=C(C(=O)OC(C)C)C1c1cccc([N+](=O)[O-])c1 (stereo not drawn)	–	16.9 µM (active)
CC(C)N=c1cc2n(-c3ccc(Cl)cc3)c3ccccc3nc-2cc1Nc1ccc(Cl)cc1	-13.2% [at 12.8 µM]	–
CC1=C(/C=C/C(C)=C/C=C/C(C)=C/CO)C(C)(C)CCC1	0.526%	–
O=C1CSC2(CCN(CCCN3c4ccccc4Sc4ccc(Cl)cc43)CC2)N1	–	13.5 µM (active)
CC1=C(/C=C/C(C)=C/C=C/C(C)=C/C=C/C=C(C)/C=C/C=C(C)/C=C/C2=C(C)C(=O)CCC2(C)C)C(C)(C)CCC1=O	1.99%	–
CCCCC(CC)COC(=O)CC(C(=O)OCC(CC)CCCC)S(=O)(=O)O (stereo not drawn)	-5.53%	–

test system: CP297; assay: as above; conditions: P. falciparum in erythrocytes, SYBR Green DNA, 72 h; series mostly up to 28.7 µM; activity, negative = inhibition: at the top concentration
Outline: as §1

SMILES	activity, negative = inhibition	Potency
CCN(CC)CCOc1ccc(-c2nc3cc(Cl)ccc3s2)cc1	-17.7%	–
CC[C@@]1(O)C(=O)OCc2c1cc1n(c2=O)Cc2cc3c([N+](=O)[O-])cccc3nc2-1	–	12 µM (active)
CCCCCCOc1ccc(C(=N)N(CCCC)CCCC)c2ccccc12	–	16.9 µM (active)
C=C1C(=CC=C2CCC[C@@]3(C)[C@@H]2CC[C@H]3[C@H](C)CCCC(C)C)C[C@@H](O)C[C@@H]1O	-7.27%	–
Cc1cn([C@H]2C[C@H](O)[C@@H](CO)O2)c(=O)[nH]c1=O	4.45%	–
CN(C)CCCN1c2ccccc2C(C)(C)c2ccccc21	-11%	–
O=CCCCC=O	1.05%	–
CC(C)=O	1.2%	–
O=C(O)c1cc(=O)c2c3nc4ccccc4oc-3cc(=O)c2[nH]1	-13.9%	–
CCOC(=O)C1=C(C)NC(C)=C(C(=O)OCC)C1c1ccccc1C=CC(=O)OC(C)(C)C	–	16.9 µM (active)
COc1cc(-c2ccc(-[n+]3nc(-c4ccccc4)nn3-c3ccc([N+](=O)[O-])cc3)c(OC)c2)ccc1-[n+]1nc(-c2ccccc2)nn1-c1ccc([N+](=O)[O-])cc1	–	16.9 µM (active)
CCCCC(=O)O[C@]1(C(=O)CO)[C@H](C)C[C@H]2[C@@H]3CCC4=CC(=O)C=C[C@]4(C)[C@@]3(F)[C@@H](O)C[C@@]21C	-9.08%	–
CN1C(=O)CN2CCc3ccccc3C2c2cc(Cl)ccc21 (stereo not drawn)	-3.32%	–
C#C[C@]1(O)CC[C@H]2[C@@H]3CCC4=CCCC[C@@H]4[C@H]3C(=C)C[C@@]21CC	-3.43%	–
COC(=O)C1=C(C#N)NC(C)=C(C(=O)OC(C)C)C1c1cccc([N+](=O)[O-])c1 (stereo not drawn)	–	13.5 µM (active)
CC(C)N=c1cc2n(-c3ccc(Cl)cc3)c3ccccc3nc-2cc1Nc1ccc(Cl)cc1	3.01% [at 12.8 µM]	–
CC1=C(/C=C/C(C)=C/C=C/C(C)=C/CO)C(C)(C)CCC1	-19.9%	–
CC1=C(/C=C/C(C)=C/C=C/C(C)=C/C=C/C=C(C)/C=C/C=C(C)/C=C/C2=C(C)C(=O)CCC2(C)C)C(C)(C)CCC1=O	-0.474%	–
CCCCC(CC)COC(=O)CC(C(=O)OCC(CC)CCCC)S(=O)(=O)O (stereo not drawn)	-0.828%	–

Reference: PubChem BioAssay (NCATS)
